Sampled rows, rich in hits. Any-hit rate of the full collection: about 2.3%.
C diff growth – C. difficile growth inhibition; 0.25% of 86,000 active; growth activity, negative = inhibition, % at 16 µg/mL (by protocol); Clostridium difficile clinical isolate growth, OD600, 24 h; hits give low values; AID 1259249;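 active means mean growth activity at or below -80% and every replicate also at or below -80%; inconclusive means mean at or below -80% but some replicate above -80%; inactive means mean growth activity above -80%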;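 further: 0% = DMSO wells and -100% = levofloxacin 16 µg/mL wells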
Pf Dd2 inh – inhibitors of Plasmodium falciparum Dd2 growth; P. falciparum Dd2 growth, SYBR Green, 72 h; hits give low values; activity change, % at 10 µM; 2.3% of 94,000 active; in the data active means activity change below about -80%; inconclusive means no clear call, values can overlap the other calls
Active calls of the source: *; ? = inconclusive; nt = no result shown; ! = not confirmed by another sample.

SMILES	C diff growth	Pf Dd2 inh
C[C@@H]1CCCCO[C@H](CN(C)S(=O)(=O)c2ccc(Cl)cc2)[C@H](C)CN([C@H](C)CO)C(=O)c2cc(NC(=O)C3CCCCC3)ccc2O1	-1	-84*
COc1ccc(S(=O)(=O)N(C)C[C@@H]2OCCCC[C@@H](C)Oc3ccc(NC(=O)c4ccccc4)cc3C(=O)N([C@H](C)CO)C[C@H]2C)cc1	15	-85*
C[C@H](CO)N1C[C@H](C)[C@@H](CN(C)C(=O)C2CCCCC2)OCCCC[C@H](C)Oc2ccc(NC(=O)c3ccccc3)cc2C1=O	-5	44
C[C@@H]1CN([C@@H](C)CO)S(=O)(=O)c2ccc(-c3ccc(C#N)cc3)cc2O[C@@H]1CN(C)CC1CC1	-3	-77
COc1ccc(NC(=O)Nc2ccc3c(c2)C(=O)N([C@@H](C)CO)C[C@H](C)[C@@H](CN(C)C)O3)cc1	-1	5
O=C(C[C@@H]1CC[C@@H]2[C@H](COC[C@@H](O)CN2C(=O)Nc2ccc(C(F)(F)F)cc2)O1)NC1Cc2ccccc2C1	-100*!	-26
C[C@H](CO)N1C[C@H](C)[C@H](CN(C)C(=O)[C@H](C)c2ccccc2)OCc2ccccc2-c2c(n(C)c3ccccc23)C1=O	5	-91*
O=C(Nc1ccc(C(F)(F)F)cc1)N1C[C@@H]2N[C@H](C1)C2c1ccc(-c2ccccc2)cc1 (stereo partly specified)	-98*	3
O=C(c1cccc(F)c1)N1CCCCN2[C@H](C1)[C@@H](c1ccc(-c3ccccc3)cc1)[C@@H]2CO	9	21
O=C(C[C@@H]1C[C@@H]2c3cc(NC(=O)c4cccnc4)ccc3O[C@@H]2[C@@H](CO)O1)NCc1ccccn1	3	21
COc1ccc(S(=O)(=O)N(C)C[C@@H]2OCCCC[C@@H](C)Oc3ccc(NC(=O)Nc4cccc5ccccc45)cc3C(=O)N([C@@H](C)CO)C[C@@H]2C)cc1	8	-83*
C[C@@H]1CN([C@@H](C)CO)C(=O)c2cccc(NC(=O)c3nc4ccccc4s3)c2O[C@H]1CN(C)Cc1ccc(C(=O)Nc2ccccc2N)cc1	nt	-91*
CO[C@@H]1CN(C)C(=O)c2ccc(NC(=O)Nc3ccccc3F)cc2OC[C@@H](C)N(C)C[C@H]1C	3	-49
COc1ccc2c3c(n(C)c2c1)[C@@H](CO)N(C(=O)C1CCC1)CC31CN(C)C1	-6	5
C[C@H]1CN([C@@H](C)CO)C(=O)c2cccc(NC(=O)C3CCCCC3)c2O[C@@H]1CN(C)Cc1ccc(C(=O)Nc2ccccc2N)cc1	-9	-88*
C[C@@H]1CCCCO[C@H](CN(C)C(=O)Nc2ccc(F)cc2)[C@H](C)CN([C@@H](C)CO)C(=O)c2cc(NS(=O)(=O)c3cccs3)ccc2O1	3	-85*
COc1ccccc1CN1C[C@@H](C)[C@H](OC)CN(C)C(=O)c2cc(NC(=O)Nc3ccccc3OC)ccc2OC[C@H]1C	nt	-89*
COc1ccc2c3c(n(C)c2c1)[C@H](CO)N(C(=O)NC(C)C)CC31CN(Cc2nccs2)C1	-14	-3
O=C(C1CCCC1)N1CC2(C1)[C@H](c1ccccc1)[C@@H](CO)N2C(=O)CC1CC1	8	-29
COCC(=O)N1CC(=O)N2[C@H](CO)[C@H](c3ccc(-c4cccnc4)cc3)[C@@H]2C1	-2	44
CC(C)NC(=O)Nc1ccc2c(c1)C(=O)N([C@@H](C)CO)C[C@H](C)[C@@H](CN(C)C(=O)Nc1ccc3c(c1)OCO3)O2	12	11
COCC(=O)N1CCCCN2[C@H](CO)[C@@H](c3ccc(C#Cc4ccccc4)cc3)[C@H]2C1	-9	53
COc1ccc(S(=O)(=O)Nc2ccc3c(c2)C(=O)N([C@@H](C)CO)C[C@H](C)[C@H](CN(C)S(=O)(=O)c2ccc(Cl)cc2)OCCCC[C@H](C)O3)cc1	-3	-73
C[C@H]1CCCCO[C@H](CN(C)C(=O)Nc2ccc(C(F)(F)F)cc2)[C@@H](C)CN([C@@H](C)CO)C(=O)c2cc(NC(=O)Nc3ccccc3)ccc2O1	-3	-83*
O=C(c1cnccn1)N1CC(=O)N2[C@H](CO)[C@@H](c3ccc(C#CCc4ccccc4)cc3)[C@@H]2C1	-13	-72
SMILES	C diff growth	Pf Dd2 inh
COc1ccc(NC(=O)N(C)C[C@H]2Oc3c(NC(=O)CCCCCC(=O)Nc4ccccc4N)cccc3C(=O)N([C@H](C)CO)C[C@@H]2C)cc1	2	-28
COc1ccc(S(=O)(=O)N(C)C[C@H]2OCCCC[C@@H](C)Oc3ccc(NC(=O)Nc4ccc(C(F)(F)F)cc4)cc3C(=O)N([C@H](C)CO)C[C@@H]2C)cc1	3	-79
Cc1ccc(S(=O)(=O)Nc2ccc3c(c2)C(=O)N([C@@H](C)CO)C[C@H](C)[C@@H](CN(C)C(=O)Nc2cccc4ccccc24)OCCCC[C@@H](C)O3)cc1	-7	-85*
CO[C@@H]1CN(C)C(=O)c2cc(NC(=O)Nc3ccc(Cl)c(Cl)c3)ccc2OC[C@H](C)NC[C@@H]1C	-97*	-67
C[C@H](CO)N1C[C@H](C)[C@@H](CN(C)C(=O)Nc2cccc3ccccc23)OCCCC[C@H](C)Oc2ccc(NS(=O)(=O)c3ccccc3)cc2C1=O	nt	-54
C[C@@H]1CN([C@@H](C)CO)C(=O)c2cc(NC(=O)C3CCCCC3)ccc2O[C@H]1CN(C)S(C)(=O)=O	-1	16
CCCNC(=O)N1[C@H](CO)[C@H](c2ccccc2)[C@@H]1C#N	-3	35
C[C@H]1CCCCO[C@@H](CN(C)C(=O)Nc2cccc3ccccc23)[C@@H](C)CN([C@@H](C)CO)C(=O)c2cc(NS(=O)(=O)c3ccc(F)cc3)ccc2O1	-6	-78
C[C@@H]1CN([C@@H](C)CO)C(=O)c2cccc(NC(=O)c3nc4ccccc4s3)c2O[C@@H]1CN(C)Cc1ccc(C(=O)O)cc1	-4	-23
CO[C@H]1CN(C)C(=O)c2cc(NC(C)=O)ccc2OC[C@H](C)N(Cc2cccc(F)c2)C[C@@H]1C	-9	-17
COc1ccc(NC(=O)Nc2ccc3c(c2)C(=O)N([C@H](C)CO)C[C@H](C)[C@H](CN(C)CC2CCCCC2)OCCCC[C@H](C)O3)cc1	-14	?
N#C[C@H]1[C@@H](c2ccc(-c3ccncc3)cc2)[C@@H](CO)N1C(=O)C1CCC1	6	18
C[C@H](CO)N1C[C@H](C)[C@H](CN(C)Cc2ccc(C(=O)Nc3ccccc3N)cc2)Oc2ccc(NS(=O)(=O)c3ccc(F)cc3)cc2CC1=O	64	-82*
C[C@H]1CN([C@@H](C)CO)S(=O)(=O)c2ccc(/C=C/c3ccccc3)cc2O[C@H]1CN(C)Cc1cccnc1	4	-82*
C[C@H]1CN([C@@H](C)CO)S(=O)(=O)c2ccc(/C=C/c3ccccc3)cc2O[C@H]1CN(C)C(=O)c1ccc2c(c1)OCO2	11	-72
C[C@H](CO)N1C[C@H](C)[C@@H](CN(C)Cc2cccc(O)c2)OCc2ccccc2-c2c(n(C)c3ccccc23)C1=O	-1	-72
CCCN(C)C[C@@H]1Oc2cc(C#Cc3ccccc3OC)ccc2S(=O)(=O)N([C@H](C)CO)C[C@@H]1C	11	-84*
COCC(=O)Nc1ccc2c(c1)[C@H]1C[C@@H](CC(=O)NCc3cccc(F)c3)O[C@@H](CO)[C@H]1O2	-2	5
